Drawing on PubChem BioAssay (EPA / NIEHS), this text covers outcome and AC50 for 21 compounds.

“And” between values parts separate entries of the source, which are not always exact repeats. Identical values can stand only once. Records with an inconclusive call do not appear. Some compounds were tested as several samples or in several runs, with calls that do not always agree. The source made the active and inactive calls. The calls were made as follows, unless noted: active = hit-call score of the fitted dose curve at least 0.9, where 1 is the maximum; inconclusive = response in the unintended direction; inactive = score below 0.9.

The AC50 is the concentration at which the activity in the assay is half-maximal.

A short description of assay [1]: BSK_4H_Eotaxin3: BioMAP Diversity Plus: 4H Assay for Eotaxin 3 Biomarker Activity (AID 2283000; active = hit-call score of the fitted dose curve at least 0.9, where 1 is the maximum; inactive = score below 0.9;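 as to outcome: CCL26 protein level quantified by ELISA in parallel with SRB cytotoxicity check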). Particulars: primary human endothelial cells (HUVEC); actives raise or lower the signal. In short, it runs like this:
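ELISA quantitation of CCL26 (Eotaxin-3) protein from chemically dosed human vascular endothelial cells at 24 h; increases and decreases both scored relative to DMSO-treated baseline.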

Assay [2] deals with human Peroxisome Proliferator-activated Receptor alpha (PPARa), PPARA (gene 5465) (UniProt Q07869). Description: ATG_PPARa_TRANS: Attagene TRANS-FACTORIAL HepG2 Assay for human Peroxisome Proliferator-activated Receptor alpha (PPARa) (AID 2283001). In short, it runs like this: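 HepG2 cells transiently transfected with multiplexed GAL4-UAS reporter units and chimeric NR-Gal4 constructs were dosed for 24 h. Reporter mRNA was measured by RT-PCR with fluorescent labelling and capillary electrophoresis; gain of signal fitted against DMSO.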

Read-out in assay [3]: Intercellular Adhesion Molecule 1 (ICAM1), ICAM1 (gene 3383)
The experiment in a line: BSK_3C_ICAM1: BioMAP Diversity Plus: 3C Assay for Intercellular Adhesion Molecule 1 (ICAM1) Biomarker Activity (AID 2283003; active = hit-call score of the fitted dose curve at least 0.9, where 1 is the maximum; inactive = score below 0.9). To be noted: primary human endothelial cells (HUVEC); actives raise or lower the signal. In short, it runs like this:
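Human vascular endothelial primary cells, 3C conditions, 24 h treatment. ICAM-1 by ELISA.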

The target of assay [4] is human Retinoic Acid Receptor beta (RARb), RARB (gene 5915) (UniProt P10826). The experiment in a line: ATG_RARb_TRANS: Attagene TRANS-FACTORIAL HepG2 Assay for human Retinoic Acid Receptor beta (AID 2283004). The method in brief:
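Fluorescent capillary-electrophoresis detection of GAL4-UAS reporter mRNA defines the endpoint, with induction over DMSO-treated wells scored as activity. Transiently transfected human hepatoma HepG2 cells expressing exogenous NR–Gal4 proteins are exposed to test chemicals for 24 h.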

Assay [5] can be described thus: BSK_3C_Proliferation: Cell Proliferation Assessment in the BioMAP Diversity Plus: 3C Assay (AID 2283006; active = hit-call score of the fitted dose curve at least 0.9, where 1 is the maximum; inactive = score below 0.9;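 as to AC50: potency may reflect either rise or fall in cell number versus DMSO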). To be noted: primary human endothelial cells (HUVEC). The method in brief:
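Proliferation of human vascular endothelial primary cells after 48 h dosing, quantified as SRB-stained protein at 560 nm relative to DMSO.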

In assay [6] the target is human Peroxisome Proliferator-activated Receptor delta (PPARd), PPARD (gene 5467) (UniProt Q03181). The experiment in a line: ATG_PPARd_TRANS: Attagene TRANS-FACTORIAL HepG2 Assay for human Peroxisome Proliferator-activated Receptor delta (PPARd) (AID 2283002). The method in brief: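 Measured quantity: GAL4-UAS reporter transcript induction in HepG2 after 24 h chemical dosing, with NR-Gal4 chimeras supplied by transient transfection. Detection by RT-PCR and capillary electrophoresis; upward fit against DMSO.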

Assay [7] concerns the target Peroxisome proliferator-activated receptor gamma (Homo sapiens) (UniProt P37231). The experiment in a line: ATG_PPARg_TRANS: Attagene TRANS-FACTORIAL HepG2 Assay for human Peroxisome Proliferator-activated Receptor-gamma (PPARg) (AID 2283007). The method in brief:
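Liver-derived HepG2 cells expressing an exogenous NR-Gal4 chimera alongside GAL4-UAS reporter genes; 24 h exposure. Fluorescence of reporter RT-PCR products, separated by capillary electrophoresis, gives mRNA induction relative to DMSO.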

The target of assay [8] is Nuclear receptor subfamily 1 group I member 2 (Homo sapiens) (UniProt O75469). The experiment in a line: ATG_PXR_TRANS: Attagene TRANS-FACTORIAL HepG2 Assay for human Pregnane X Receptor (PXR) (AID 2283008). The method in brief:
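Fluorescence intensity of FAM-labelled, HpaI-digested reporter amplicons, separated by capillary electrophoresis, quantifies induction. HepG2 cells with PXR-Gal4 trans-reporter system were exposed 24 h; DMSO defines baseline.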

The target in assay [9] is human Retinoic Acid Receptor gamma (RARg), RARG (gene 5916) (UniProt P13631). Description: ATG_RARg_TRANS: Attagene TRANS-FACTORIAL HepG2 Assay for human Retinoic Acid Receptor gamma (RARg) (AID 2283009). The method in brief: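 HepG2, RARg-GAL4 TRANS system, 24 h exposure; reporter mRNA by RT-PCR + CE fluorescence; increase over DMSO.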
The target of assay [10] is Retinoic acid receptor alpha (Homo sapiens) (UniProt P10276). Description: ATG_RARa_TRANS: Attagene TRANS-FACTORIAL HepG2 Assay for human Retinoic Acid Receptor alpha (RARa) (AID 2283005).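 As to AC50: potency for increased reporter signal meaning RARa activation over DMSO.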 The method in brief: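 HepG2 cells transiently transfected with multiple reporter units expressing chimeric RARα-GAL4 fusion, with GAL4-UAS-driven reporters. After 24 h compound exposure, reporter mRNA induction quantified by RT-PCR and capillary electrophoresis with fluorescent labeling; gain-of-signal fitted relative to DMSO control.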
Chain of Retinoic acid receptor alpha (Homo sapiens) (P10276 whole entry, looked up, the tested form may be a part): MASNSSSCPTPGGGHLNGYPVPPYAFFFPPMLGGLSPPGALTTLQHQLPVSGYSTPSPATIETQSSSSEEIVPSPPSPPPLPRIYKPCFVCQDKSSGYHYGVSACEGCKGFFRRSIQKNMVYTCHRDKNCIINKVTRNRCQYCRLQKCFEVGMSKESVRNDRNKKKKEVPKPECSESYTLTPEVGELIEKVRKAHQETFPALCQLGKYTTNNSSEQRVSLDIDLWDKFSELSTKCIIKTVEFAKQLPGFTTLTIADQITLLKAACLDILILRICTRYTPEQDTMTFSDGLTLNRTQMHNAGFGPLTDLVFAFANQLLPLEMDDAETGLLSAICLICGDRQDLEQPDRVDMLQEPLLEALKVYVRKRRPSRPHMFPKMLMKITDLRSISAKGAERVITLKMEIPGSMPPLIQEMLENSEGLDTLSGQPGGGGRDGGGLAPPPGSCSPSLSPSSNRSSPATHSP

Chain of human Peroxisome Proliferator-activated Receptor delta (PPARd), PPARD (gene 5467) (Q03181 whole entry, looked up, the tested form may be a part): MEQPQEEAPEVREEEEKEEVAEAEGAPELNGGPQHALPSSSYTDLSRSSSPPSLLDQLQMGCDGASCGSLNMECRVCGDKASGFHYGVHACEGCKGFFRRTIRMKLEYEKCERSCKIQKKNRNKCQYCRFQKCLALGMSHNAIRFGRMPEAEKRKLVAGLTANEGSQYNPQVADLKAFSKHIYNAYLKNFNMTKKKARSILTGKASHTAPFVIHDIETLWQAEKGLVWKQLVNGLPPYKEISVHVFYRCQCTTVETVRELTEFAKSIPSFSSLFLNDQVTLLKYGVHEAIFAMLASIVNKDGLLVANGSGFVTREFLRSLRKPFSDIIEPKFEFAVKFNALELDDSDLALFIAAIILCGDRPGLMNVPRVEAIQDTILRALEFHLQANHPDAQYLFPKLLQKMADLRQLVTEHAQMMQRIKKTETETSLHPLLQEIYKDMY
Chain of human Retinoic Acid Receptor beta (RARb), RARB (gene 5915) (P10826 whole entry, looked up, the tested form may be a part): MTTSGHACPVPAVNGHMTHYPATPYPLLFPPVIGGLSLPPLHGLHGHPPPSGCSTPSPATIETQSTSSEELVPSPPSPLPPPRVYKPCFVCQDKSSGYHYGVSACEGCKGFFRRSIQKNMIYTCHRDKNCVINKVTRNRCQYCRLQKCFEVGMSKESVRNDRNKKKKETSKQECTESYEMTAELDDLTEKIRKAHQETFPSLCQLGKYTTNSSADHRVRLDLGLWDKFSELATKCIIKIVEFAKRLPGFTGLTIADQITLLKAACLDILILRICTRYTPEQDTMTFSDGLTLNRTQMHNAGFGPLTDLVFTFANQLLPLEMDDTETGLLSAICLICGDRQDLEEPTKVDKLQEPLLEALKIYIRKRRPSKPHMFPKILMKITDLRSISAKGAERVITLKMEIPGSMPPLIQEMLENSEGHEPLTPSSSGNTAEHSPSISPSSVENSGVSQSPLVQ
Chain of Peroxisome proliferator-activated receptor gamma (Homo sapiens) (P37231 whole entry, looked up, the tested form may be a part): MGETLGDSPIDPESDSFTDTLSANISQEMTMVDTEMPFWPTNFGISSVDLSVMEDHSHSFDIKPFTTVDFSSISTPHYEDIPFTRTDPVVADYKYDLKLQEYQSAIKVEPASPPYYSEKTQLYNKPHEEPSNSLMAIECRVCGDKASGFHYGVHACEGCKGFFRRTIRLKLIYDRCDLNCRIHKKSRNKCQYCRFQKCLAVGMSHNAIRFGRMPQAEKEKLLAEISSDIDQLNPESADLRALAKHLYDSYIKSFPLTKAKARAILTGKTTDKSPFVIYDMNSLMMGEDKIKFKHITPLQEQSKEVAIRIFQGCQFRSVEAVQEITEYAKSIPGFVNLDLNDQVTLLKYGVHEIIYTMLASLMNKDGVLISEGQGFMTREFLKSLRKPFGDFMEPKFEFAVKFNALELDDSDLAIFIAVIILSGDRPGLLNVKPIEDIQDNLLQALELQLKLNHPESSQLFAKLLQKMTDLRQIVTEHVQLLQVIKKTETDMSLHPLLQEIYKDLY
Chain of human Retinoic Acid Receptor gamma (RARg), RARG (gene 5916) (P13631 whole entry, looked up, the tested form may be a part): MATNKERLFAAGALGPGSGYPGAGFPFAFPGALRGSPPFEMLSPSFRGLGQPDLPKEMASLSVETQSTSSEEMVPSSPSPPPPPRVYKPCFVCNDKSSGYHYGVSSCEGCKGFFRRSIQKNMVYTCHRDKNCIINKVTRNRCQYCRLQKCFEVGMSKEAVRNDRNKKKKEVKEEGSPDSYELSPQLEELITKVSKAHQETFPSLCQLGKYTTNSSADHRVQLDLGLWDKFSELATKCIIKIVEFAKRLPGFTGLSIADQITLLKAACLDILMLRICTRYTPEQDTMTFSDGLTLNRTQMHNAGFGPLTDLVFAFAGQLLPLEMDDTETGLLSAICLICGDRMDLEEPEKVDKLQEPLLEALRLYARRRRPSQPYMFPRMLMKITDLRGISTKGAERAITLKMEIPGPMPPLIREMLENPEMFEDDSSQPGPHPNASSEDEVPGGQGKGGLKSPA
Chain of human Peroxisome Proliferator-activated Receptor alpha (PPARa), PPARA (gene 5465) (Q07869 whole entry, looked up, the tested form may be a part): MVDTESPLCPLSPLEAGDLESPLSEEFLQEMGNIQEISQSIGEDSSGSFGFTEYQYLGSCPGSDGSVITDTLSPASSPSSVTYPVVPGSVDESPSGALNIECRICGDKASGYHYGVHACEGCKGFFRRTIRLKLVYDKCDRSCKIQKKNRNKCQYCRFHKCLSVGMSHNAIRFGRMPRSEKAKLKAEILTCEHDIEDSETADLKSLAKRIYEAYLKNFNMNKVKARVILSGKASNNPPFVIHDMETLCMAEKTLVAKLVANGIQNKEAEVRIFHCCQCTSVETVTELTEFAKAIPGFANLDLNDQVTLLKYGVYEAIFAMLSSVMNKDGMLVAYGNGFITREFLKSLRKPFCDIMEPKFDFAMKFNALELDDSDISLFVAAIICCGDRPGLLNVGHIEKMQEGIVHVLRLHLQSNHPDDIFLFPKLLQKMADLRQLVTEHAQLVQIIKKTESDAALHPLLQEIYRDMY
Chain of Nuclear receptor subfamily 1 group I member 2 (Homo sapiens) (O75469 whole entry, looked up, the tested form may be a part): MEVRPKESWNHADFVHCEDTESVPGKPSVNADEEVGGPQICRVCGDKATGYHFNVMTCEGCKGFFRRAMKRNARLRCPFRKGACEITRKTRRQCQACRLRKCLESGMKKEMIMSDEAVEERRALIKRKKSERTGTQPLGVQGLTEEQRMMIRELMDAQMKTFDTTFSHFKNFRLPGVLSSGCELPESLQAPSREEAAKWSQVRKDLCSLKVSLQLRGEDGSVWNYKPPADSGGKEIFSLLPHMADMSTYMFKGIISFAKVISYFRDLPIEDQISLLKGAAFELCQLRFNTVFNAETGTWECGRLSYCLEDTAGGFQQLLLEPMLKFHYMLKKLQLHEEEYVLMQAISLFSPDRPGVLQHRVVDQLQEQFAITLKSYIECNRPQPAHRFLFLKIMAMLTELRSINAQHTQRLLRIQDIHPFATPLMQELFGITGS

As for `NC(=O)C(F)(F)C(F)(F)C(F)(F)C(F)(F)F`, the result in assay [1], in [2], in assay [3], in [4] and in [5] was inactive.

On to `CCN(CC)c1ccc2c(C)cc(=O)oc2c1`, for which the outcome in [1], in [2], in assay [6] and in [3] was inactive. Also, the values for the AC50 in assay [5], in [7] and in assay [8] were 30.6 µM (active), 27.2 µM (active) and 3.63 µM (active), respectively.

Turning to `C=C(C)C(=O)OCC(F)(F)C(F)(F)C(F)(F)C(F)(F)C(F)(F)C(F)(F)C(F)(F)F`, the outcome in assay [1], in assay [6], in [3], in [4], in assay [5] and in assay [7] was inactive. In addition, the result in assay [8] and in assay [9] was inactive.

Take `N=C(N)C(F)(F)C(F)(F)C(F)(F)C(F)(F)C(F)(F)C(F)(F)C(F)(F)F`: the AC50 in assay [1] is 36.8 µM (active) and 30 µM (active); in assay [5], 50.7 µM (active) and 24.7 µM (active). The compound was classed as inactive in assay [2] and in assay [3].

Consider `FC(F)(F)C(F)(F)C(F)(F)C(F)(F)C(F)(F)C(F)(F)C(F)(F)I`, for which the outcome in assay [1], in assay [2], in assay [6], in assay [3], in [4] and in assay [5] was inactive. Further, in [7], the outcome was inactive.

Take `FC(F)(F)C(F)(F)C(F)(F)C(F)(F)C(F)(F)C(F)(F)CC1CO1` (stereo not drawn): the result in assay [1], in assay [2], in assay [3], in assay [4], in [10] and in [5] was inactive. In addition, in [9], the compound was called inactive.

Consider `FC(F)(I)C(F)(F)C(F)(F)C(F)(F)I`, for which the AC50 in assay [1] was 52.2 µM (active) and 47.2 µM (active) and 45.6 µM (active); in assay [3], 39.6 µM (active) and 45.6 µM (active) and 52.7 µM (active); in [5], 49.8 µM (active) and 52.8 µM (active) and 49.4 µM (active); in assay [7], 48.6 µM (active). In addition, the outcome in assay [2], in assay [4] and in assay [8] was inactive.

For the compound `CC(C)c1ccccc1N`, the outcome in assay [2], in [4] and in assay [7] was inactive.

Consider `COC(OC(C)=O)c1ccccc1` (stereo not drawn), for which the call in assay [6], in assay [7] and in assay [8] was inactive.

Consider `CC(C)(C)c1ccc(OC2CCCCC2O)cc1` (stereo not drawn), for which the compound was classed as inactive in [6], in [4] and in assay [10]. The values for the AC50 in [7] and in assay [8] were 28.4 µM (active) and 2.96 µM (active), respectively.

Take `CCCCOc1ccc(N)cc1`: the compound was called inactive in [8].

Regarding `c1ccc(B(c2ccccc2)c2ccccc2)cc1`, the result in [6] was inactive. Further, the AC50 in [7] was 33.9 µM (active).

`Nc1cc(Cl)c(N)c(Cl)c1`: the call in assay [2] and in [9] was inactive. The concentration at half-maximal activity (AC50) in assay [4] is 26.5 µM (active); in [10], 43 µM (active); in [7], 38.7 µM (active); in assay [8], 19.8 µM (active).

In the case of `c1ccc(-c2ccccc2-c2ccccc2)cc1`, in assay [6], the outcome was inactive. The AC50 in [8] was 27 µM (active).

With `CNC(=S)NC`, the compound was classed as inactive in [6], in assay [4], in [7] and in assay [8].

On to `[Co]`, for which the compound was classed as inactive in [10], in [7] and in assay [9]. The AC50 in assay [8] was 22.1 µM (active).

`Cc1cccc(N(C)C)c1`: the outcome in assay [2], in [8] and in [9] was inactive.

On to `Cc1ccc(S(=O)(=O)OCC(F)(F)C(F)(F)C(F)(F)C(F)(F)C(F)(F)C(F)F)cc1`, for which the compound was classed as inactive in assay [6], in assay [3], in [4], in [5], in assay [7] and in assay [9]. Moreover, the half-maximal activity concentration (AC50) is 30 µM (active) in assay [5] and 2.98 µM (active) in assay [8].

Take `OCC(F)(F)C(F)(F)C(F)(F)C(F)(F)C(F)(F)C(F)F`: the call in assay [6], in assay [3], in assay [4], in assay [10] and in assay [5] was inactive.

`CC(C)OC(=O)c1ccccc1C(=O)OC(C)C`: the compound was classed as inactive in [4], in assay [10] and in [9]. For the same compound, the AC50 in assay [7] is 100 µM (active).

Consider `CS(C)(=O)=O`, for which the outcome in [2], in assay [3] and in assay [5] was inactive.
